Targets with a hit are over-represented here; the source holds about 7,900 in all. About 0.6% of all pairs of compound and target were hits.
Assays:
Experiment in all cases: log2 fold change, soluble protein after heating vs DMSO (PISA); higher = thermal stabilisation; K562 cells, 10 uM, 30 min; active = over 0.2 and 3.5 SD of the protein, either way, in both replicates (recomputed)
[1] = compound: CS(=O)(=O)c1ccc(-c2cnc(N)c(C(=O)Nc3ccccc3)n2)cc1
Summary of the method: (§1)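 K562 cells at 2×10^6 cells/mL were treated with 10 μM compound for 30 min. Aliquots were heated for 3 min across 48°C-58°C, pooled, and extracted in PBS with 0.5% NP-40 at 4°C; soluble protein was the supernatant after 21,000xg for 90 min. Soluble protein was quantified by TMTpro 16plex LC-MS/MS with channel sums equalised, and reported as log2 fold change in thermal stability against DMSO controls, with values from duplicates.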

[2] = compound: C[C@@H](Oc1cc(-c2cnn(C3CCNCC3)c2)cnc1N)c1c(Cl)ccc(F)c1Cl [crizotinib]
Summary of the method: as §1

[3] = compound: C[C@H](C1=CC=C(C=C1)C(=O)NC2=C3C=CNC3=NC=C2)N
Summary of the method: as §1

[4] = compound: C[C@H](Nc1ncnc2nc[nH]c12)c1cc2cccc(Cl)c2c(=O)n1-c1ccccc1 [duvelisib]
Summary of the method: as §1

[5] = compound: Cc1cc(Nc2cc(CN3CCOCC3)c3nc(C)c(Cc4ccc(Cl)cc4F)n3n2)n[nH]1 [gandotinib]
Summary of the method: as §1

[6] = compound: Cc1cc(Nc2cc(N3CCN(C)CC3)nc(Sc3ccc(NC(=O)C4CC4)cc3)n2)n[nH]1 [tozasertib]
Summary of the method: as §1

[7] = compound: Cc1cc(SCc2sc(-c3ccc(C(F)(F)F)cc3)nc2C)ccc1OCC(=O)O
Summary of the method: as §1

[8] = compound: Cc1ccc(-n2nc(C(C)(C)C)cc2NC(=O)Nc2ccc(OCCN3CCOCC3)c3ccccc23)cc1 [doramapimod]
Summary of the method: as §1

[9] = compound: Cc1ccc(C(=O)N(CCCN)[C@@H](c2nc3cc(Cl)ccc3c(=O)n2Cc2ccccc2)C(C)C)cc1 [ispinesib]
Summary of the method: as §1

[10] = compound: Cc1ccc(NC(=O)c2ccc(CN3CC[C@H](N(C)C)C3)c(C(F)(F)F)c2)cc1Nc1nccc(-c2cncnc2)n1 [bafetinib]
Summary of the method: as §1

[11] = compound: Cc1cccc(CC(=O)N2CCc3c2ccc(-c2cn(C)c4ncnc(N)c24)c3F)n1
Summary of the method: as §1

[12] = compound: Cc1cn(-c2cc(NC(=O)c3ccc(C)c(Nc4nccc(-c5cccnc5)n4)c3)cc(C(F)(F)F)c2)cn1 [nilotinib]
Summary of the method: as §1

[13] = compound: Cc1nc(Nc2n[nH]c3c2CN(C(=O)N[C@H](CN(C)C)c2ccccc2)C3(C)C)c2sccc2n1
Summary of the method: as §1

[14] = compound: Cc1nc(Nc2ncc(C(=O)Nc3c(C)cccc3Cl)s2)cc(N2CCN(CCO)CC2)n1 [dasatinib]
Summary of the method: as §1

[15] = compound: Cc1ncc(-c2ccnc(Nc3ccc(S(C)(=O)=O)cc3)n2)n1C(C)C
Summary of the method: as §1

[16] = compound: Cn1cc(-c2ccc3c(c2)CCN3C(=O)Cc2cccc(C(F)(F)F)c2)c2c(N)ncnc21
Summary of the method: as §1

[17] = compound: Cn1cc(-c2ccc3nnc(C(F)(F)c4ccc5ncccc5c4)n3n2)cn1
Summary of the method: as §1

[18] = compound: Cn1cncc1[C@@](N)(c1ccc(Cl)cc1)c1ccc2c(c1)c(-c1cccc(Cl)c1)cc(=O)n2C [tipifarnib]
Summary of the method: as §1

[19] = compound: FC(F)(F)c1ccc(/C=C/c2nc(COc3ccc(CCCCn4ccnn4)cc3)co2)cc1 [mubritinib]
Summary of the method: as §1

[20] = compound: C[C@@H]1COCCN1C2=NC(=NC(=C2)C3(CC3)S(=O)(=O)C)C4=C5C=CNC5=CC=C4
Summary of the method: as §1

Measured: log2 fold change

APOH (UniProt P02749)
inactive: [1] -0.22 | [2] -0.179 | [3] -0.071 | [4] -0.017 | [5] -0.747 | [6] -0.125 | [7] 0.458 | [8] -0.108 | [9] -0.595 | [11] 0.083 | [12] 0 | [13] 0.031 | [14] -0.281 | [15] 0.392 | [16] 0.145 | [17] -0.167 | [18] 0.085 | [19] -0.346
active: [10] -1.07

BRAF (UniProt P15056)
inactive: [1] 0.006 | [2] 0.023 | [20] 0.034 | [3] -0.072 | [4] -0.014 | [5] -0.013 | [6] -0.004 | [7] -0.014 | [9] -0.024 | [10] 0.067 | [11] 0.019 | [13] -0.099 | [15] -0.014 | [16] 0.03 | [17] 0.01 | [18] -0.034 | [19] -0.059

ABHD16A (UniProt O95870)
inactive: [1] -0.012 | [2] 0.277 | [20] 0.029 | [3] 0.033 | [4] 0.014 | [5] 0.158 | [6] -0.009 | [7] 0.012 | [8] 0.136 | [9] 0.125 | [10] 0.132 | [11] -0.056 | [12] 0.177 | [13] 0.055 | [14] 0.029 | [15] -0.058 | [16] 0.087 | [17] -0.075 | [18] -0.01 | [19] 0.071

BRD3 (UniProt Q15059)
inactive: [1] 0.117 | [2] 0.109 | [3] -0.02 | [4] 0.193 | [5] -0.081 | [6] -0.027 | [7] -0.037 | [8] -0.083 | [9] -0.03 | [10] -0.152 | [11] -0.002 | [12] -0.088 | [13] -0.031 | [14] -0.319 | [15] -0.138 | [16] -0.05 | [17] 0.086 | [18] -0.126 | [19] 0.047

ATP1A1 (UniProt P05023)
inactive: [1] 0.032 | [2] 0.165 | [20] 0.028 | [3] -0.117 | [4] 0.029 | [5] -0.049 | [6] -0.061 | [7] -0.035 | [8] -0.047 | [9] 0.106 | [10] 0.018 | [11] 0.102 | [12] 0.062 | [13] 0.008 | [14] 0.07 | [15] 0.005 | [16] 0.04 | [17] 0.001 | [18] -0.011 | [19] 0.023

AP2M1 (UniProt C9JTK4)
inactive: [1] 0.105 | [2] 0.048 | [20] 0.158 | [3] 0.08 | [4] 0.147 | [6] 0.057 | [7] -0.03 | [8] 0.032 | [10] -0.174 | [12] -0.02 | [13] 0.212 | [14] 0.029 | [15] -0.161 | [16] -0.17 | [19] 0.08

AFDN isoform 1 (UniProt P55196)
Chain of UniProt P55196 (P55196 whole entry, looked up): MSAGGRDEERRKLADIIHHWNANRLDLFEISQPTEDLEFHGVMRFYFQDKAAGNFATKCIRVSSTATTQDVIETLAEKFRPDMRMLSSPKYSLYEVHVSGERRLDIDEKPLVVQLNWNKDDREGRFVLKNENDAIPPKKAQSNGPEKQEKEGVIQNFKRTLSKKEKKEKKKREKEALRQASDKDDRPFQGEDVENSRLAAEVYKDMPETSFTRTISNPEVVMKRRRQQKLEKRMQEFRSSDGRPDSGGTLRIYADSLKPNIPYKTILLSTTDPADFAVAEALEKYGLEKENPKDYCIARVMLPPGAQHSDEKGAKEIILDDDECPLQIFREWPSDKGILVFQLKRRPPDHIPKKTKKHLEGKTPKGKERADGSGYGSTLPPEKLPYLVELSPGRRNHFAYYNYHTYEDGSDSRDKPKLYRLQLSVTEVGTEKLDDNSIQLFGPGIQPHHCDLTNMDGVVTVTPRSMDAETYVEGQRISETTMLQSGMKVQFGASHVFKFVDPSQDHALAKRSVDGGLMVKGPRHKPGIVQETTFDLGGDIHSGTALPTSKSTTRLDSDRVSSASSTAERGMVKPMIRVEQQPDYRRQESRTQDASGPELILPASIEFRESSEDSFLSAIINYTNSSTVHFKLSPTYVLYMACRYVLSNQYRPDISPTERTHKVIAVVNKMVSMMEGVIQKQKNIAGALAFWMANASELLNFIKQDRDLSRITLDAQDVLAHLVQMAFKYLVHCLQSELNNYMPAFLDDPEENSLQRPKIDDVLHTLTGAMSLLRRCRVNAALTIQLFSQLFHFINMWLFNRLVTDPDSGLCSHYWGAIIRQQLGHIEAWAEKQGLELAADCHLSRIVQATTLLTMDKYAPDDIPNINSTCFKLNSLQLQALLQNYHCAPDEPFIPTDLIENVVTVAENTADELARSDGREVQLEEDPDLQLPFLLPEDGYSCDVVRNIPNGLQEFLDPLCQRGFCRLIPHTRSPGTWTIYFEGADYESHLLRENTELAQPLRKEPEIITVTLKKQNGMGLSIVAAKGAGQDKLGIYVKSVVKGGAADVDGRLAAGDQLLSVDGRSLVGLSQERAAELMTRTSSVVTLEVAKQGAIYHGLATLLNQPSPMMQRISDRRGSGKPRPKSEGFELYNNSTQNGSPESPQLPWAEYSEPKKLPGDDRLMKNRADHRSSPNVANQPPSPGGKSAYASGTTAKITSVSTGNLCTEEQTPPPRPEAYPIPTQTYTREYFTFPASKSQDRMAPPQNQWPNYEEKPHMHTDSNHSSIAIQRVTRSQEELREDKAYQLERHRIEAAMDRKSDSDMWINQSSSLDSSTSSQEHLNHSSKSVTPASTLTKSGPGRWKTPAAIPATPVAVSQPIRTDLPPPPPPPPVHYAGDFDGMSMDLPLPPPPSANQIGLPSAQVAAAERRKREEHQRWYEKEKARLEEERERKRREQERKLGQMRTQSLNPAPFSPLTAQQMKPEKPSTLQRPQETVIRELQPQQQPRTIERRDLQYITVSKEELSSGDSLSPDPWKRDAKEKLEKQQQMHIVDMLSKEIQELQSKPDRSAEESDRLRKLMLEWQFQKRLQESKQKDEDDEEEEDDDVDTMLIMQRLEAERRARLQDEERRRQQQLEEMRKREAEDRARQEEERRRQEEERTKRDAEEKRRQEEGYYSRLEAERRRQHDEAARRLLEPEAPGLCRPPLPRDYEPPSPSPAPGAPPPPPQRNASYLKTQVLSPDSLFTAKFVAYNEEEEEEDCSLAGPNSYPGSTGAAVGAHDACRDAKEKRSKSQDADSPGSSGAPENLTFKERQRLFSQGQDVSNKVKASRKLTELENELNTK
inactive: [1] 0.004 | [2] 0.088 | [20] 0.371 | [3] 0.111 | [4] 0.054 | [5] 0.183 | [7] 0.068 | [8] 0.116 | [9] 0.11 | [10] -0.053 | [11] -0.077 | [14] -0.152 | [16] -0.027 | [17] 0.07 | [19] 0.031

ATF7 isoform 6 (UniProt P17544)
inactive: [1] -0.131 | [2] 0.061 | [20] 0.02 | [3] -0.088 | [4] -0.093 | [6] -0.032 | [7] -0.054 | [8] 0.158 | [9] 0.223 | [10] 0.02 | [12] -0.026 | [13] -0.081 | [15] -0.019 | [16] 0.055 | [17] -0.266 | [18] 0 | [19] 0.018
active: [14] 0.504

ADD3 isoform 2 (UniProt Q9UEY8)
inactive: [1] -0.032 | [2] 0.028 | [20] 0.101 | [3] -0.248 | [4] 0.049 | [5] -0.211 | [6] 0.047 | [7] 0.089 | [8] -0.074 | [9] 0.036 | [11] 0.05 | [14] -0.116 | [16] 0.152 | [17] -0.026 | [18] -0.067 | [19] -0.007

AGAP3 isoform 4 (UniProt Q96P47)
inactive: [1] -0.041 | [2] -0.231 | [20] -0.133 | [3] 0.07 | [6] 0.183 | [8] 0.125 | [9] -0.069 | [10] -0.144 | [12] 0.138 | [13] -0.016 | [15] -0.049 | [16] -0.077 | [17] -0.082 | [18] -0.012 | [19] -0.156

ABCA4 (UniProt P78363)
Chain of UniProt P78363 (P78363 whole entry, looked up): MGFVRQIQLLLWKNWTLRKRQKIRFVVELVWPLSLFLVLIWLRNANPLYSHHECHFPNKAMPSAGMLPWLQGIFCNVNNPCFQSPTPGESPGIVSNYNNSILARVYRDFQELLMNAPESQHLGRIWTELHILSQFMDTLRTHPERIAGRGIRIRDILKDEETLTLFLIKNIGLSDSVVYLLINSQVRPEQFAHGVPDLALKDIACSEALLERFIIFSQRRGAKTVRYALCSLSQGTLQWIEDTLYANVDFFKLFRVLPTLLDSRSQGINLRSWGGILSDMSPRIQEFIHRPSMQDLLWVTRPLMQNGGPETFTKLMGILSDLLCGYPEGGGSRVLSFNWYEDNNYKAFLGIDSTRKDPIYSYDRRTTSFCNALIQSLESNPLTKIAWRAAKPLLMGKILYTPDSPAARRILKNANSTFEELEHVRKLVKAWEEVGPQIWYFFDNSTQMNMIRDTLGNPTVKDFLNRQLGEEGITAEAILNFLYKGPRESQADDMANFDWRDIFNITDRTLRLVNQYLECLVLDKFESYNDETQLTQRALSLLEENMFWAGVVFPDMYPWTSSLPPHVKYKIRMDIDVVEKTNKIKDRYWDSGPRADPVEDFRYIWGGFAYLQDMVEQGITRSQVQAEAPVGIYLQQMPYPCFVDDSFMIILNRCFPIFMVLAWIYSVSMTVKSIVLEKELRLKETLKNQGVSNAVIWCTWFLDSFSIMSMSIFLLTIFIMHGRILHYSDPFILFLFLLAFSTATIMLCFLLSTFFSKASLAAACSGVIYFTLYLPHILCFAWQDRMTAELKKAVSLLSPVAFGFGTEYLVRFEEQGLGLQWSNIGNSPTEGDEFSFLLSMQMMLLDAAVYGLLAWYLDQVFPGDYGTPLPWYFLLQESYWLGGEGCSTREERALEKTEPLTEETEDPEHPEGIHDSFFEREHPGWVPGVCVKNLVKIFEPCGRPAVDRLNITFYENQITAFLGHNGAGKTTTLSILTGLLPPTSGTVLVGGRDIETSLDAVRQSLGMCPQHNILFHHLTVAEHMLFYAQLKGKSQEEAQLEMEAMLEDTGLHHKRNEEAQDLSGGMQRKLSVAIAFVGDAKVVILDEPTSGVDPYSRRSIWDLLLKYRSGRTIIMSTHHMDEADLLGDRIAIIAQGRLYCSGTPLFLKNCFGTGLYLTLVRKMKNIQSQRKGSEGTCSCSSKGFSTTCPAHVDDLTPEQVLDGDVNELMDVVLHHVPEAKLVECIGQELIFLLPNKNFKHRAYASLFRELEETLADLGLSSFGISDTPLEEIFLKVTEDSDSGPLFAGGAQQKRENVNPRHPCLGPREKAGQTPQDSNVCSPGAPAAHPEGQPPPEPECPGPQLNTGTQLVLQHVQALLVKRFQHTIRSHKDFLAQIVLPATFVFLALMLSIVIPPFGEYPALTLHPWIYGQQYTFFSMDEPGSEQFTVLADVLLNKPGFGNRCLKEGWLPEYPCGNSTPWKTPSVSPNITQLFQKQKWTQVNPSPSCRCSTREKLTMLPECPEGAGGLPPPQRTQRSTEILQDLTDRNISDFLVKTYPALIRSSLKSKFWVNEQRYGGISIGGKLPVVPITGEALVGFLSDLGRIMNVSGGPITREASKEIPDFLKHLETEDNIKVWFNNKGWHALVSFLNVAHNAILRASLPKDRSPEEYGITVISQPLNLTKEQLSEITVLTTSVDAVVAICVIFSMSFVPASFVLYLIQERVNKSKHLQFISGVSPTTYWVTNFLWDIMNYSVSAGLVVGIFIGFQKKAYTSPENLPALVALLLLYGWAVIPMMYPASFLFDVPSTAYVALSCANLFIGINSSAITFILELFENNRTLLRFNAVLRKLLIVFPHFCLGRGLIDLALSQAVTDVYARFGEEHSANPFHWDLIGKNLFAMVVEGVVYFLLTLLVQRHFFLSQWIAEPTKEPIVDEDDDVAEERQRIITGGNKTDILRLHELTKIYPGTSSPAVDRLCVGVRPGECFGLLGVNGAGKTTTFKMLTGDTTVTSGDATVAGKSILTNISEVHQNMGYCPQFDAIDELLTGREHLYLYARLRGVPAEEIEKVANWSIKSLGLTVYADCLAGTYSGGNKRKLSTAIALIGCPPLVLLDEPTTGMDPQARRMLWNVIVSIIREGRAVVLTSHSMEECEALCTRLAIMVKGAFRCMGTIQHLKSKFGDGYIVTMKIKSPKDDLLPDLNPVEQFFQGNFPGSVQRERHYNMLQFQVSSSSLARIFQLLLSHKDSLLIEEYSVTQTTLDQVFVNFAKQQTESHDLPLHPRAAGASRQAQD
inactive: [1] 0.286 | [2] 0.035 | [20] 0.036 | [3] 0.019 | [5] 0.452 | [6] -0.055 | [8] 0.004 | [9] -0.119 | [10] -0.025 | [11] -0.149 | [12] 0.106 | [13] 0.095 | [15] 0.045 | [16] 0.016 | [17] -0.071 | [19] 0.154

ARF4 (UniProt P18085)
inactive: [1] 0.057 | [2] 0.081 | [20] 0.122 | [3] -0.018 | [4] 0.081 | [5] -0.074 | [6] -0.021 | [7] 0.017 | [8] -0.034 | [10] 0.113 | [11] 0.01 | [12] -0.056 | [13] 0.015 | [14] -0.053 | [15] 0.088 | [16] 0.052 | [17] 0.038 | [18] -0.061 | [19] 0.02
active: [9] 0.254

BCLAF1 (UniProt Q9NYF8)
active: [3] -0.438 | [13] -0.609
inactive: [1] -0.002 | [2] -0.06 | [20] 0.089 | [4] 0.017 | [5] -0.021 | [6] 0.012 | [7] -0.01 | [8] 0.035 | [9] 0.164 | [10] -0.028 | [11] 0.059 | [12] 0.02 | [14] 0.081 | [15] -0.14 | [16] -0.018 | [17] -0.065 | [18] -0.005 | [19] 0.031

ACOX3 (UniProt O15254)
Chain of UniProt O15254 (O15254 whole entry, looked up): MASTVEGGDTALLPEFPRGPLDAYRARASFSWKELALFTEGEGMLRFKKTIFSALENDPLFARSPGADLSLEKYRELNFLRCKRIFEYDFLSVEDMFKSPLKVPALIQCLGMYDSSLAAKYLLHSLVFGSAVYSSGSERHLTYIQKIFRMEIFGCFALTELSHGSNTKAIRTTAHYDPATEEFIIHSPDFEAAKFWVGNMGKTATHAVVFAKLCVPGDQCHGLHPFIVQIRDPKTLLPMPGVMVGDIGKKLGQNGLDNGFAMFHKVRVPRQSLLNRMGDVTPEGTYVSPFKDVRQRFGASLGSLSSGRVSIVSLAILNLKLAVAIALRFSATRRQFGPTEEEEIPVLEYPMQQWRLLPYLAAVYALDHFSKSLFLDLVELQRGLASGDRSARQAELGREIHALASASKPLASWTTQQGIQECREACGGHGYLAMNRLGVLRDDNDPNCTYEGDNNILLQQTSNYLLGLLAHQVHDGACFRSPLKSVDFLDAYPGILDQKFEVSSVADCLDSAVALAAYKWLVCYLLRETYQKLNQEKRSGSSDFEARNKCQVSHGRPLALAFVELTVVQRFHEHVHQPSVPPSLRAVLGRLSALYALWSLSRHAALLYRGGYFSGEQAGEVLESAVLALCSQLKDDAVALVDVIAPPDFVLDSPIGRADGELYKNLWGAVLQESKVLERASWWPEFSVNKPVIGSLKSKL
inactive: [1] -0.006 | [2] -0.091 | [20] 0.016 | [3] 0.065 | [6] -0.018 | [8] 0.14 | [10] 0.053 | [12] 0.159 | [13] -0.028 | [15] 0.107 | [16] -0.009 | [18] 0.272 | [19] -0.241

BRD2 isoform 2 (UniProt P25440)
inactive: [1] 0.618 | [2] 0.006 | [3] -0.065 | [4] 0.295 | [5] -0.089 | [6] 0.168 | [7] -0.083 | [8] 0.064 | [10] 0.136 | [11] 0.476 | [14] -0.32 | [16] 0.11 | [18] -0.171

ATR (UniProt Q13535)
inactive: [1] 0.063 | [2] -0.021 | [3] 0.022 | [4] 0.004 | [5] -0.09 | [6] -0.038 | [7] 0.026 | [8] -0.123 | [9] 0.004 | [10] -0.036 | [11] -0.028 | [12] -0.07 | [13] 0.036 | [14] -0.123 | [15] -0.054 | [16] 0.012 | [17] 0.039 | [18] -0.022 | [19] -0.013

ATRN (UniProt O75882)
inactive: [1] -0.049 | [2] 0.01 | [20] 0.116 | [3] 0.087 | [4] -0.028 | [5] -0.002 | [6] -0.003 | [7] 0.071 | [8] -0.238 | [10] -0.006 | [11] 0.004 | [12] 0.027 | [13] -0.055 | [14] -0.047 | [15] 0 | [16] 0.097 | [18] 0.048 | [19] -0.027

BRD8 isoform 2 (UniProt Q9H0E9)
inactive: [1] -0.134 | [2] 0.044 | [20] -0.11 | [3] 0.042 | [4] 0.037 | [5] 0.113 | [6] 0.004 | [7] -0.012 | [8] 0.04 | [9] 0.061 | [10] -0.057 | [11] 0.064 | [14] -0.136 | [16] -0.022 | [17] -0.038 | [18] -0.038

BDH2 (UniProt Q9BUT1)
Chain of UniProt Q9BUT1 (Q9BUT1 whole entry, looked up): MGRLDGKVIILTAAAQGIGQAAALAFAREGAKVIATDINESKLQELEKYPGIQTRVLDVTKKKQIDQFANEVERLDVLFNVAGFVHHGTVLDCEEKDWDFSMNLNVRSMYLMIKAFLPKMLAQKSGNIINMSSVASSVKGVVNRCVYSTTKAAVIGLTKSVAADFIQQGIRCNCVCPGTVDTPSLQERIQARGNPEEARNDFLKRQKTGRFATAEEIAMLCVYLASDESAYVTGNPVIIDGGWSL
inactive: [1] 0.035 | [2] 0.243 | [3] -0.215 | [4] -0.01 | [5] 0.011 | [7] 0.067 | [8] -0.053 | [9] 0.053 | [10] 0.114 | [11] 0.069 | [14] 0.031 | [16] 0.063 | [17] -0.032 | [18] 0.017 | [19] 0.274

Source: the supplement of paper PMC10849652
